Screening data deposited in PubChem BioAssay by National Center for Advancing Translational Sciences (NCATS).
Abeta rescue: qHTS for compounds that reverse cellular toxicity of Amyloid beta (A-beta) peptide in yeast: Primary Screen; AID 1347071, 2019; yeast expressing A-beta42, growth rescue, OD600, 48 h; response scale: 0% DMSO, 100% iron-clioquinol control; Potency, µM (titrated, usually from 46.1 µM), hits mostly activators; 410,000 tested, 0.063% active; note: nearly all actives have a fitted effect of over 55% in size
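Yeast growth medium received pinned compounds, then yeast cells expressing toxic A-beta were added; plates incubated at 30 C for 48 hr. Growth read as absorbance at 600 nm, normalized to DMSO and equimolar FeCl3 plus clioquinol controls.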
Mito fusion act: qHTS Assay for Small Molecule Inhibitors of Mitochondrial Division or Activators of Mitochondrial Fusion; AID 485298, 2010; Potency, µM (series often up to 46.1 µM), without a hit: top-dose growth rescue (activation), most hits filed as activators; 320,000 tested, 0.23% active; S. cerevisiae fusion-defective mutant growth rescue, CellTiterGlo 48 h; note: % of control where 0% means no effect; nearly all actives have a fitted effect of over 45% in size
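Temperature-sensitive fusion-defective S. cerevisiae (e.g. fzo1-1, mgm1-5) were grown with compound in YPEG medium (3% ethanol, 3% glycerol) for 48 hours at 37C. Growth rescue was measured as viability by CellTiterGlo luminescence after 10 minutes at ambient.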
ERG Ets-DNA blk: qHTS for Small Molecule Inhibitors of the ERG Ets/DNA interaction; Transcriptional regulator ERG (Homo sapiens), P11308; fluorescence polarization, His-ERG Ets domain / labelled DNA; Potency, µM (titrated, usually from 76.9 µM), inactives show at the highest dose FP activity, negative = inhibition, actives largely listed as inhibitors; 370,000 tested, 0.028% active; AID 624246, 2012; active = well fitted inhibition curve with a large enough effect in the polarisation, with a control signal flat; inconclusive = small, poorly fitted or top-dose-only effect, or effect the other way, or a change in a side signal; inactive = no such curve, though single readings can be large or run the other way; the % refers to the polarisation;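 note: polarization taken with two DNA probes labelled with fluorescein and Texas red; % of control where 0% means no effect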
Target sequence (P11308 whole entry, looked up, the tested form may be a part): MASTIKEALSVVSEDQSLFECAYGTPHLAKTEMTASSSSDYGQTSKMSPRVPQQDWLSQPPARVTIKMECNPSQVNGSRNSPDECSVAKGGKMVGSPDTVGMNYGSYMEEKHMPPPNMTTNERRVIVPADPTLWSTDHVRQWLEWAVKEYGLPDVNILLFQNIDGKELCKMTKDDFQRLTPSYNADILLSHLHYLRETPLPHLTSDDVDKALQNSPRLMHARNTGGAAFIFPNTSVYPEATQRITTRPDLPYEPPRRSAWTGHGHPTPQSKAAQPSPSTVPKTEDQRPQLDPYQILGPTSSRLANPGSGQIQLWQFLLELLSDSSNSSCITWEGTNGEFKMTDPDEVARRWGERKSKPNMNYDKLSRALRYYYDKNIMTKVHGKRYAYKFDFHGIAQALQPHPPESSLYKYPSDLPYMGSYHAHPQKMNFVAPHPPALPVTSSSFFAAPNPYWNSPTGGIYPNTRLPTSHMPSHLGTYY
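His-tagged ERG Ets domain (1 uM in the protein solution; 300mM KCl, 50mM Tris-HCl, 1mM EDTA, 1mM DTT, pH 7.5) received compound, then a probe mix of 5 nM fluorescein-DNA and 100nM Texas-615-DNA. Fluorescence polarization was read for both dyes.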
aSyn yeast inh: qHTS of alpha-syn Inhibitors; Yeast expressing alpha-synuclein, growth rescue, BacTiter-Glo, 24 h; Potency, µM (series often up to 46.1 µM), without a hit: top-dose growth rescue (activation), actives largely listed as activators; 370,000 tested, 0.14% active; note: % of control where 0% means no effect; nearly all actives have a fitted effect of over 65% in size
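Readout is rescue of growth in alpha-synuclein-expressing yeast, so inhibitors of toxicity appear as activators. Growth after 24 hr at 30 deg C in galactose medium is quantified by luminescence.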
TDP-43 yeast inh: qHTS of TDP-43 Inhibitors; TDP-43 expressing yeast growth rescue, BacTiter-Glo, 24 h; Potency, µM (doses to about 46.1 µM), without a hit: top-dose growth rescue (activation), most hits filed as activators; 410,000 tested, 1.8% active; AID 652104, 2013; note: % of control where 0% means no effect; nearly all actives have a fitted effect of over 50% in size
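In this qHTS, compounds that restore growth of yeast expressing TDP-43 appear as activators. Cells (OD600=0.02, galactose medium, raffinose-pregrown) are incubated with compound 24 hr at 30 deg C and growth is quantified by BacTiter-Glo.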
FUS yeast rescue: qHTS for Suppressors of FUS Proteinopathy: Primary screen using FUS-linked yeast assay. S. cerevisiae FUS-expressing, growth rescue, OD600, 24 h. Potency, µM (titrated, usually from 76.6 µM), usual class: activators. 390,000 tested, 0.24% active. AID 1347120, 2019;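 note: plate controls were DMSO vehicle for no effect and reference control for full effect; nearly all actives have a fitted effect of over 55% in size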
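FUS-expressing yeast, raffinose-pregrown, induced in 2% galactose minimal medium at OD 0.005; compounds in a dilution series, 24hr at 30C. Growth restoration read as absorbance at 600 nm. CP55940 positive control, DMSO negative.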
* marks the source's active call; other numbers are inactive results; i = inactive; u = inconclusive; x = not tested or not shown; ! = not active in a repeat; [ ] = remark or other dose. Most compounds without a hit are left out; they make up all but 2.2% or so of the library. Unless noted, calls come from the whole dose curve; as a rule, active = well fitted curve in the direction sought with a large enough effect; inconclusive = small, poorly fitted or top-dose-only effect, or another doubt; inactive = no such curve, though single readings can be large; an effect the other way counts as inactive or inconclusive. Potency is the fitted concentration of half-maximal effect.

SMILES	Abeta rescue	Mito fusion act	ERG Ets-DNA blk	aSyn yeast inh	TDP-43 yeast inh	FUS yeast rescue
S=c1[nH]cnc2sc(-c3ccccc3)cc12	i	-3%	3%	-13%	u	i
COc1ccc(OC)c(CCNc2nccn(-c3ccc(C)c(C)c3)c2=O)c1	i	x	1%	x	u	i
O=C(Nc1ccc(N2CCN(C(=O)c3cccs3)CC2)cc1)c1ccc(Br)o1	i	u	13%	9%	25µM*	i
Cc1ccc(N2C(=O)c3ccccc3C2Nc2ccc(S(=O)(=O)N3CCCCC3)cc2)nc1 (centres undefined)	i	1%	-10%	0%	u	35µM*
O=[N+]([O-])c1cc(Cl)c2cccnc2c1O	i	u	7%	u	u	i
COc1ccc(/C=C2\SC(N3CCCCC3)=NC2=O)cc1OC	i	-4%	7%	1%	-3%	i
CCCc1c(-c2ccc(O)cc2)nn(-c2ccc(O)cc2)c1-c1ccc(O)cc1	i	16µM*!	u	-25%	u	i
COc1ccc(C(=O)NCCc2sc(-c3cccc(F)c3)nc2C)cc1	i	x	-4%	x	22µM*	u
O=C(Nc1nc(OCC(F)(F)F)cnc1/C=C\c1ccccc1)c1ccsc1	i	x	x	-11%	4%	i
O=C(NCCc1ccccc1)c1ccc(-c2ccccc2C(F)(F)F)o1	i	26%	6%	-4%	22%	i
COc1ccccc1-c1nnc(SC/C(O)=C(\C#N)c2nc3ccccc3[nH]2)n1C1CCCCC1	i	x	2%	2%	1%	28µM*
Cc1nc(Nc2ccc(Cl)cc2)c2oc3ccccc3c2n1	i	17%	-4%	-14%	9%	i
O=C(Nc1nc(-c2ccccn2)cs1)c1ccc2c(c1)OCCO2	13µM*	0%	12%	u	u	i
O=C(COc1ccc([N+](=O)[O-])cc1)Nc1cccnc1	i	4%	1%	5%	-9%	i
O=C(Cc1ccccc1F)Nc1nc(-c2ccc(F)cc2)cs1	i	14%	16%	-7%	13µM*	i
CCN1CCCC1CN(Cc1cc2ccc(C)c(C)c2[nH]c1=O)C(=O)Nc1ccccc1OC (centres undefined)	i	-3%	-4%	0%	-23%	10µM*
C[C@H]1[C@H](N(Cc2cccs2)Cc2cccs2)CC[C@@]23CCCN2C(=O)CCC[C@@H]13	x	x	x	x	x	i
c1ccc(-c2c(-c3ccccc3)n(Cc3ccco3)c3ncnc(NCCCn4ccnc4)c23)cc1	i	-13%	1%	u	u	i
Nc1cc(-c2ccccc2)nn1Cc1ccc(Cl)cc1	i	-1%	-6%	17%	26%	i
Cc1cc(-n2c(C)cc(C(=S)N3CCOCC3)c2C)ccc1Br	i	29%	-3%	-2%	20µM*	x
CCOC(=O)c1c(C)c(C)n(Cc2cccc(OC)c2OC)c1C	i	17%	3%	-14%	1%	i
Cc1cc(F)ccc1S(=O)(=O)Nc1ccc2oc3c(c2c1)CC(C)CC3 (centres undefined)	i	x	0%	x	35µM*	i
CCOC(=O)c1ccc(NC(=O)c2cccc3c2C(=O)N(CC2CCCO2)C3)cc1 (centres undefined)	i	11%	-5%	3%	22µM*	u
C[C@H](CO)N1C[C@H](C)[C@@H](CN(C)C(=O)Nc2ccc(C(F)(F)F)cc2)Oc2ccc(NC(=O)Nc3ccc(C(F)(F)F)cc3)cc2C1=O	i	x	9%	2%	u	u
Cc1ccc(NC(c2cccc(Cl)c2)c2nnc(-c3ccccc3)o2)cc1F (centres undefined)	i	x	1%	x	0%	i
SMILES	Abeta rescue	Mito fusion act	ERG Ets-DNA blk	aSyn yeast inh	TDP-43 yeast inh	FUS yeast rescue
COc1ccc(C(=O)Nc2cccc(-c3cn4ccsc4n3)c2)c(OC)c1	i	x	3%	x	5µM*	u
O=C(N/N=C/C=C/c1ccco1)c1ccccc1Cl	i	-8%	20%	9%	-7%[1.82 µM]	40µM*
CCN(Cc1ccccc1)C(=O)C1CCN(S(=O)(=O)c2c(C)noc2/C=C/c2ccc(C)cc2)CC1	i	x	1%	x	0%	i
CCC(=O)Nc1ccc(NCc2ccc(-c3ccccc3)cc2)cc1	i	5%	-1%	0%	13µM*	i
COc1ccc(S(=O)(=O)Oc2ccc3ccccc3c2)cc1	i	19%	-4%	-1%	u	x
CCCNC(=O)CCCCn1c(=S)[nH]c2c([nH]c3ccc(OC)cc32)c1=O	i	5%	-9%	-4%	1%	i
COc1cccc2c1C(=O)c1c(O)c3c(c(O)c1C2=O)C[C@](O)(C(C)=O)C[C@H]3O[C@@H]1C[C@@H](N)[C@@H](O)[C@@H](C)O1	i	-17%	u	11µM*	-13%	i
O=C(Nc1nnc(-c2ccc(Cl)s2)o1)C1CC1	i	-6%	-8%	3%	u	i
CN(C)c1ccc(/C=C/c2cc(/C=C/c3ccc(N(C)C)cc3)c3ccccc3n2)cc1	x	x	x	-69%	x	x
O=C(Nc1nc(-c2ccc3c(c2)OCO3)cs1)C1COc2ccccc2O1 (centres undefined)	i	21%	4%	-1%	11µM*	i
O=C(OCc1ccccc1F)c1cc([N+](=O)[O-])ccc1N1CCOCC1	i	7%	x	5%	35µM*	x
C/C(N)=C(/C#N)C(=O)CSc1nc2ccccc2c(=O)n1Cc1ccc(C)cc1	i	-17%	1%	0%	3%[9.22 µM]	i
Cc1ccc(-c2csc3ncnc(N4CCN(S(=O)(=O)c5cccs5)CC4)c23)cc1	i	-30%	6%	15%	4.5µM*	x
Cc1c(C(=O)NCc2cccc([N+](=O)[O-])c2)sc(=O)n1Cc1cccc(F)c1	i	x	x	6%	18µM*	i
Cc1cccc(N=C2NN=C(c3c(C)[nH]c4ccccc34)CS2)c1	i	1%	-2%	-3%	2%	11µM*
O=c1c2ccccc2nnn1COc1ccc(F)cc1Cl	i	2%	4%	1%	-7%	i
NC(=O)C1CCN(c2oc(/C=C/c3ccc(F)cc3)nc2S(=O)(=O)c2ccccc2)CC1	i	0%	7%	-11%	4%	i
Cc1ccc(NC(=O)COC(=O)c2c(-c3ccccc3)noc2C)cc1	i	-3%	-3%	4%[1.84 µM]	15%	i
COC(=O)c1ccccc1NC(=O)Cn1c(=O)n(-c2ccc(Cl)cc2)c(=O)c2c(C)c(C)sc21	i	x	4%	x	-5%	i
Cc1nc2ccc(NC(=O)c3ccc4ccccc4n3)cc2s1	i	4µM*	-4%	-4%	13%	i
O=S(=O)(c1ccccc1Br)N1CCN(c2ncccn2)CC1	i	5%	4%	u	13µM*	i
